# Source: PubChem (National Center for Advancing Translational Sciences (NCATS))
# NS1 function inh: qHTS Assay for Inhibitors of Influenza NS1 Protein Function. Potency, µM (highest dose often 46.1 µM), for inactives: at the highest dose activity, positive = more growth. 270,000 compounds, 0.4% hits. AID 2326, 2010; calls by dose curve; further: potency means the concentration at half of the fitted maximal effect; actives are rising curves; nearly all actives have a fitted effect of over 50% in size
#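 Compounds were scored for reversing the slow growth caused by influenza A NS1 in S. cerevisiae, measured by optical density at 600 nm. Assay medium contained 2% galactose at pH 6.0; NS1-free yeast of the same strain were the positive control.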
# AMA1-RON2 inh: qHTS for Inhibitors of AMA1-RON; Towards Development of Antimalarial Drug Lead: Primary Screen; Potency, µM (top dose mostly 58.2 µM), for the others: at the highest dose activity change, negative = inhibition, hits mostly inhibitors; 360,000 compounds, 0.2% hits; AlphaScreen AMA1-biotinylated RON2 peptide binding;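 further: potency means the concentration at half of the fitted maximal effect; 0% = vehicle wells and -100% = peptide control; nearly all actives have a fitted effect of over 45% in size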
#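 AMA1 (3D7) with his tag at 25 nM final met compounds first, then biotinylated RON2 peptide at 25 nM; detection used donor plus acceptor beads, 10 µg/mL apiece, read by AlphaScreen after 30 min at room temperature.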
# AmpC inh detg: qHTS Inhibitors of AmpC Beta-Lactamase (assay with detergent). Potency, µM (doses to about 114 µM), inactives show at the highest dose activity change, negative = inhibition, actives largely listed as inhibitors. P00811. AID 485294, 2010. AmpC hydrolysis of nitrocefin, absorbance 480 nm, 0.01% Triton. 370,000 compounds, 0.041% hits;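 further: potency means the concentration at half of the fitted maximal effect; 0% = no-compound wells and -100% = no-enzyme wells; nearly all actives have a fitted effect of over 25% in size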
# Target sequence (P00811 whole entry, looked up): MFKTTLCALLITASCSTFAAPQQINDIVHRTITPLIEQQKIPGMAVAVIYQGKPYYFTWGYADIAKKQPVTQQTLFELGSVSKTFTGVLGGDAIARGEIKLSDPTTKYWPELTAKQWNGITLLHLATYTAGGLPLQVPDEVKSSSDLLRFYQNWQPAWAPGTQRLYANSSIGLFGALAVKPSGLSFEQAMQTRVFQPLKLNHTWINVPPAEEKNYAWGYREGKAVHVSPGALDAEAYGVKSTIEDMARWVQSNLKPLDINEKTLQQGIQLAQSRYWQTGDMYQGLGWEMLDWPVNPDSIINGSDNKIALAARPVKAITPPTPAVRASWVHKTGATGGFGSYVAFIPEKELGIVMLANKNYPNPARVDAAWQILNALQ
#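 AmpC (5.3 nM in the dispensed reagent) in 20 mM phosphate pH 7.0 with 0.01% (detergent screen) or 0.0001% Triton X-100 was preincubated with compounds for 15 min at room temperature. Nitrocefin was then added from an 800 uM solution, and hydrolysis was followed at 480 nm.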
# AmpC no deterg: qHTS Inhibitors of AmpC Beta-Lactamase (assay without detergent); P00811; AmpC nitrocefin hydrolysis, absorbance 480 nm, 0.0001% Triton; Potency, µM (series often up to 57.1 µM), inactives show top-dose activity change, negative = inhibition, usual class: inhibitors; 330,000 compounds, 0.52% hits; AID 485341, 2010;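 further: potency means the concentration at half of the fitted maximal effect; plate controls were no compound for no effect and no enzyme for full effect; nearly all actives have a fitted effect of over 20% in size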
#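 AmpC (5.3 nM in the dispensed reagent) in 20 mM phosphate pH 7.0 with 0.01% (detergent screen) or 0.0001% Triton X-100 was preincubated with compounds for 15 min at room temperature. Nitrocefin was then added from an 800 uM solution, and hydrolysis was followed at 480 nm.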
# Flu NS1 inh: Assay for Inhibitors of Influenza NS1 Protein Function: Hit Validation; influenza NS1 function cell assay, 15-point titration; 1,400 tested, under 10 active; AID 492980, 2010; activity change, negative = inhibition, % at 32.9 µM; shares compounds with NS1 function inh; calls by dose curve; further: 0% is about no effect
# An asterisk follows results filed as active; ? = inconclusive; . = no result shown; [ ] = another dose, or the depositor's remark. Compounds with a hit are over-represented: about 0.86% of the library has one in this group of screens. Unless noted, the call rests on the fitted dose curve; in most records, active means well fitted curve in the direction sought with a large enough effect; inconclusive means small, poorly fitted or top-dose-only effect, or another doubt; inactive means no such curve, though single readings can be large; an effect the other way counts as inactive or inconclusive.
SMILES,NS1 function inh,AMA1-RON2 inh,AmpC inh detg,AmpC no deterg,Flu NS1 inh
Cc1nc(N2C(=O)c3oc4ccccc4c(=O)c3C2c2cccc(OCCC(C)C)c2)sc1C (stereo not given),.,.,-8%,.,.
O=C(CSc1ccc(F)cc1)Nc1ccc2c(c1)C(=O)NC2=O,1.6µM*,5%,-19%,-27%,-9
O=C(c1ccc(Cn2cc(Cl)c([N+](=O)[O-])n2)cc1)N1CCN(Cc2ccccc2)CC1,-1%,-18%,-7%,162%,.
COc1ccc(OC)c(C2CC(=O)N3CN(c4ccccc4)CSC3=C2C#N)c1 (stereo not given),-43%,15%,?,-38%,.
CCCc1cc(=O)[nH]c(SCC(=O)CSc2nc(CCC)cc(=O)[nH]2)n1,8.9µM*,86%,?,-19%,30
Cc1cc(C)c(OCC(=O)N(Cc2ccc(N(C)C)cc2)CC2CCCO2)c(C)c1 (stereo not given),.,.,13%,.,.
COc1ccccc1NC(=O)C1CCN(S(C)(=O)=O)CC1,13%,14%,-10%,-24%,.
COc1ccc(-c2nnc3ccc(SCC(=O)N4CCN(c5ccccc5)CC4)nn23)cc1OC,-3%,.,.,.,.
Cc1cc(C(=O)N[C@@H](c2ccccc2)[C@]2(C)C[C@H]2[C@@H](C)C(=O)Nc2ccc3ccccc3c2)no1,11µM*,-2%,-12%,-3%,12
Cc1ccc(S(=O)(=O)Nc2nnc(C3CCCCC3)s2)cc1,-44%,-8%,-1%,-30%,.
O=C(O)c1cccc(CN2C(=O)CSC2=O)c1,22µM*,7%,-3%,-3%,-9
Cc1cc(C)cc(NS(=O)(=O)c2ccc3[nH]cc(C(=O)N4CCc5ccccc54)c(=O)c3c2)c1,22µM*,-2%[2.32 µM],-3%,-25%,11
CCOc1cccc2cc(-c3nnc(-c4ccccc4)o3)c(=O)oc12,2%,.,.,.,.
CCCCCCC(=O)N(O)C1CC(=O)N(c2ccc(C)cc2)C1=O (stereo not given),-36%,16%,?,-29%,.
CCOc1cc2[nH]c(=O)n(CC3CCC(C(=O)NCCCOC)CC3)c(=O)c2cc1OCC (stereo not given),8.9µM*,-6%,-15%,-1%,9
O=C(NNc1nc2cc3c(cc2s1)OCO3)c1ccc(F)cc1,?,95%,?,-35%,-10
COCCC(=O)NC1CCCc2c1cnn2-c1cccc(C)c1C (stereo not given),0%,2%,-4%,53%,.
CCS(=O)(=O)Nc1cccc(C2=NN(S(=O)(=O)CC)C(c3ccccc3)C2)c1 (stereo not given),.,4%,5%,0%,.
Clc1ccccc1CN1CCN(/N=C/c2ccncc2)CC1,15%,-14%,-2%,121%,.
Cc1ccc(Nc2nnc(SCC(=O)Nc3cccc(S(=O)(=O)NC4=NCCCCC4)c3)s2)cc1,?,-9%[11.6 µM],-20%,?,.
CCCCNc1c([N+](=O)[O-])cc(C)cc1[N+](=O)[O-],19%,19µM*,-14%,-22%,.
COC(=O)C1=C(C)N2C(=O)CSC2=NC1c1ccc2c(c1)OCO2 (stereo not given),13µM*,-4%,-4%,-14%,31
CC[C@H](C)[C@H]1O[C@]2(CC[C@@H]1C)C[C@@H]1C[C@@H](CC=C(C)[C@@H](O[C@H]3C[C@H](OC)[C@@H](O[C@H]4C[C@H](OC)[C@@H](O)[C@H](C)O4)[C@H](C)O3)[C@@H](C)C=CC=C3CO[C@@H]4[C@H](O)C(C)=C[C@@H](C(=O)O1)[C@]34O)O2,.,-6%,.,.,.
Cc1ccc2c(c1)CCCN2CC(=O)N(C)c1c(N)n(Cc2ccccc2)c(=O)[nH]c1=O,.,-5%[11.6 µM],-5%,-2%,.
CN(C)S(=O)(=O)c1cccc(C(=O)OCC(=O)NC2CCCc3ccccc32)c1 (stereo not given),-16%,6%,2%,2%,.
SMILES,NS1 function inh,AMA1-RON2 inh,AmpC inh detg,AmpC no deterg,Flu NS1 inh
CCOC(=O)C1(C(=O)O)NC(=O)CC1c1ccccc1 (stereo not given),-8%,3%,?,-17%,.
NCCP(=O)(O)O,-11%,.,.,.,.
COc1cccc(C(=O)Nc2ncc3c(n2)CC(c2ccc(OC)cc2OC)CC3=O)c1 (stereo not given),10µM*,10%,-11%,-3%,-24
O=C(/C=C/c1ccco1)NC(=S)Nc1cccc([N+](=O)[O-])c1,22µM*,8%,-2%,-27%,0
COc1ccc(OC(=O)c2ccncc2)cc1,?,6%,-9%,-12%,-2
CCOc1ccc(NC(=O)CCS(=O)(=O)c2ccc3c(c2)CCCN3C(C)=O)cc1,11µM*,-16%,0%,22%,11
COc1ccc(-c2cn[nH]c2N)c(OC)c1,8.9µM*,-8%,-6%,79%,1
C=CCN1CCc2cccc3c2C1Cc1ccc(O)c(O)c1-3 (stereo not given),11µM*,.,.,.,-20
O=C(Nc1cccc(F)c1)C1CCCN(S(=O)(=O)c2ccc(-n3cnnn3)cc2)C1 (stereo not given),1%,6%,3%,-19%,.
C[C@H]1COC2=C1C(=O)C(=O)c1c2ccc2c1CCCC2(C)C,-4%,28µM*,1%,?,.
COc1cccc(-n2cn[nH]c2=S)c1,.,33%,1%,-13%,.
O=C(Nc1ccccc1C(=O)Nc1nccs1)c1ccccc1,.,99%,.,.,.
COc1ccccc1C(=O)NCCn1cc(SCC(=O)Nc2nnc(C)s2)c2ccccc21,13µM*,-25%,5%,53%,11
C=C[C@@H]1CN2CC[C@@H]1C[C@H]2[C@H](O)c1ccnc2ccc(OC)cc12,-15%,.,.,.,.
Cc1cccc(NC(=O)CSc2nnc([C@@H](N)Cc3c[nH]c4ccccc34)o2)c1C,11µM*,64%,-7%,89%,15
c1ccc(C(c2cccc3c2ccc2ccccc23)[C@H](c2ccccc2)c2cccc3c2ccc2ccccc23)cc1 (stereo not given in full),8%,.,.,.,.
O=C(CN(c1ccccc1)S(=O)(=O)c1ccccc1[N+](=O)[O-])NN=C1CCCCCCC1,1.3µM*,7%,4%,-40%,?
CCCN(Cc1cccs1)C(=O)Nc1cc(Cl)ccc1C,.,.,11%,.,.
CCOC(=O)C1=C(c2ccccc2)NC(SCC(=O)Nc2ccccc2C)=C(C#N)C1c1ccco1 (stereo not given),11µM*,10%,-6%,-42%,?
COC(=O)c1ccc2c(c1)C(=O)/C(=C/c1ccc(C)cc1)O2,10µM*,-27%,-15%,-32%,9
Cc1ccc(NC(=S)NC2CCSc3ccccc32)cc1 (stereo not given),1.4µM*,45%,-8%,-43%,0
C=CCN1C(=O)S/C(=C/c2ccc(Sc3nc4ccccc4[nH]3)o2)C1=O,22%,-3%,-9%,-32%,.
NC(=O)c1ccc(NC(=O)CSc2cn(CC(=O)N3CCOCC3)c3ccccc23)cc1,1%,10%,-9%,-3%,.
